A selection: hits, their analogues and other compounds. The true share with any hit is near 5.4%.
PfM18AAP inh: blocks P. falciparum M18 aspartyl aminopeptidase; recombinant PfM18AAP, H-Glu-NHMec fluorogenic cleavage; inhibition, % at 7.35 µM; 1.2% of 290,000 active; AID 1822;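 active = inhibition above the campaign mean inhibition over all tested compounds plus 3 SD, cut at about 28% in these data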
SMARCA2 act: activators of SMARCA2 function; MG213 cells, MMTV-luciferase reporter, dexamethasone, overnight; activation, % at 9.1 µM; 1% of 370,000 active; in the data active = activation above about 7.8%
ALR H2O2 inh: human ALR oxidase inhibition via reduced H2O2; purified ALR, DTT oxidation, H2O2 HRP-luminol luminescence; 3.8% of 290,000 active; AID 485317; inhibition, % (no concentration beside the values);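 active = mean replicate inhibition above about 79%, with every replicate also reaching it, limit read from the data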
Target sequence (P55789 whole entry, looked up): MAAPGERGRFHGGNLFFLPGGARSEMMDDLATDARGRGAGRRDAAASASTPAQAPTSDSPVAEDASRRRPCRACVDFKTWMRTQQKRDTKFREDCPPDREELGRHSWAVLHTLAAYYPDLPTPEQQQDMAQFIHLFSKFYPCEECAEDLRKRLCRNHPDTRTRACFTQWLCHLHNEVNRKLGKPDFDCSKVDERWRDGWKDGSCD
Granule exo inh: blocks lytic granule exocytosis | TALL-104 LAMP-1 surface exposure, flow cytometry; cells stimulated with thapsigargin and PMA | 0.66% of 360,000 active | AID 651702 | inhibition, % at 10 µM;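 active = inhibition above about 55%, limit read from the data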
JMJD2C inh: blocks human GASC-1 demethylase activity. GST-JMJD2C(1-420) H3K9me3 demethylation, DELFIA europium. 0.069% of 330,000 active. AID 2099. inhibition, % at 2.35 µM. Q9H3R0;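 active = more than half of a compound's replicate wells show inhibition beyond 50%, single wells judged on their own value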;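 also: signal counts dimethyl H3K9 product captured on neutravidin plate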
beta cell repl: induces beta-cell replication in MIN6 cells | 0.29% of 330,000 active | proliferation, % at 10 µM | MIN6 cells proliferation, ATPlite luminescence, 48 h; cells starved in 0.2% serum; 100% = growth in 10% serum;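 active = compounds whose signal lies at least 3.5 SD above the mean of all wells on their plate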
SMARCA2 act conf: SMARCA2 activation, confirmation screen; shares compounds with SMARCA2 act; MG213 cells, MMTV-luciferase with dexamethasone, luminescence, overnight; MG213 cells expressing E1A, Rb sequestered; DMSO wells 0%, reference activator 100%; activation, % at 9.1 µM; 30% of 3,500 active; AID 652260;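 active = activation above its plate's cutoff, the mean activation of tested wells plus 3 SD, cut at about 7.9% in these data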
VP16 Luc act: counter-screen for SMARCA2 activators: GAL4-VP16 luciferase reporter activation; activation, % at 9.1 µM; HEK293 GAL4-VP16 pG5luc reporter, luciferase luminescence; scaled: DMSO wells 0%, SAHA wells 100%; 41% of 3,500 active; AID 686939; shares compounds with SMARCA2 act;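 active = activation above the solvent-only control well mean plus 3 SD, averaged across control plates, cut at about 5.2% in these data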
Each line names hits and unclear results; the compound was inactive in the other large screens (follow-up assays come after a bar, where shown); ! = repeats disagree.

O=C(O)c1cccc(Oc2ccccc2[N+](=O)[O-])c1	SMARCA2 act 12 | SMARCA2 act conf inactive | VP16 Luc act inactive
CC(=O)NCCC(=O)Nc1nc2ccc(Oc3ccccc3)cc2s1	SMARCA2 act 11 | SMARCA2 act conf inactive | VP16 Luc act 8.7
CN(C)c1ccc(CNn2cnnc2SCc2ccccc2F)cc1	SMARCA2 act 10, ALR H2O2 inh inconclusive | SMARCA2 act conf inactive | VP16 Luc act inactive
CC(=O)c1ccc(N2CCN(S(=O)(=O)c3ccc4c(c3)C(Cl)(Cl)C(=O)N4)CC2)cc1	SMARCA2 act 10.1 (no result: PfM18AAP inh, ALR H2O2 inh, JMJD2C inh, beta cell repl) | SMARCA2 act conf inactive | VP16 Luc act inactive
CCOc1ccccc1OCC(=O)Nc1nc2ccccc2[nH]1	none
CC(NC(=O)c1cc(COc2ccccc2)on1)c1nccs1 (stereo unspecified)	SMARCA2 act 10 | SMARCA2 act conf inactive | VP16 Luc act 15
Cc1cccc(NC(=O)CN2CCSc3ccccc32)c1	none (no result: ALR H2O2 inh)
O=C(Nc1nc(-c2ccccc2)c(-c2ccccc2)o1)c1ccc(F)cc1	none
CC(C)N(Cc1cn(Cc2ccccc2)nn1)S(=O)(=O)c1ccccc1Br	none (no result: PfM18AAP inh, ALR H2O2 inh, Granule exo inh, JMJD2C inh, beta cell repl)
Cc1nnc(N2C(=O)c3cccc4c([N+](=O)[O-])ccc(c34)C2=O)s1	SMARCA2 act 22, Granule exo inh 86 | SMARCA2 act conf inactive | VP16 Luc act 15
COc1ccc(-c2nc(N)ncc2-c2ccc(OC)c(OC)c2)c(O)c1	SMARCA2 act 8.1 | SMARCA2 act conf inactive | VP16 Luc act inactive
COc1cccc(-c2cnc3c(NC=O)cc(-c4ccc(O)c(OC)c4)cn23)c1	none (no result: PfM18AAP inh, ALR H2O2 inh, JMJD2C inh, beta cell repl)
CN(Cc1ccc(Cl)cc1)C(CCc1ccccc1)C(=O)NC1CCCCC1 (stereo unspecified)	none (no result: PfM18AAP inh, ALR H2O2 inh, JMJD2C inh, beta cell repl)
COc1ccc(NC(=O)c2onc(C)c2Cl)cc1	SMARCA2 act 10 | SMARCA2 act conf inactive | VP16 Luc act 7.0
CC(=O)c1ccc(NS(=O)(=O)c2ccc(C)cc2)cc1	none
O=[N+]([O-])c1cccnc1Oc1ccccc1F	SMARCA2 act 9.6 | SMARCA2 act conf inactive | VP16 Luc act inactive
Cc1ccc(C(=O)CC(C(=O)O)n2ccc(C)n2)cc1 (stereo unspecified)	SMARCA2 act 8.2 | SMARCA2 act conf inactive | VP16 Luc act inactive
C[C@H](CO)N1C[C@H](C)[C@@H](CN(C)C(=O)C2CC2)OCc2cn(nn2)CCCC1=O	none (no result: PfM18AAP inh, ALR H2O2 inh, Granule exo inh, JMJD2C inh, beta cell repl)
CCOC(=O)N1CCN(C(=O)C[C@H]2C[C@@]3(C(=O)OC)C(=C[C@H](COCc4ccccc4)O[C@@H]3C)N(CCc3ccc(OC)c(OC)c3)C2=O)CC1	none (no result: PfM18AAP inh, ALR H2O2 inh, Granule exo inh, JMJD2C inh, beta cell repl)
N#CCCN1CCN(C2=NC(=O)/C(=C\c3cccs3)S2)CC1	SMARCA2 act 8.8 | SMARCA2 act conf inactive | VP16 Luc act inactive
COc1ccccc1Oc1ccccc1[N+](=O)[O-]	SMARCA2 act 10.0 | SMARCA2 act conf inactive | VP16 Luc act inactive
CCN(CC)S(=O)(=O)c1ccc2oc(SCC(=O)Nc3cc(C)on3)nc2c1	none (no result: PfM18AAP inh)
CCn1cc(CCC(=O)Nc2ccc(Oc3cccnc3)cc2)c2ccccc21	none (no result: PfM18AAP inh, ALR H2O2 inh, Granule exo inh, JMJD2C inh, beta cell repl)
Cc1ccc(C(=O)NC2CCCCN(C(C)C)C2=O)cc1 (stereo unspecified)	none (no result: PfM18AAP inh, ALR H2O2 inh, Granule exo inh, JMJD2C inh, beta cell repl)
C/C(=N/NC(=O)CN1CCN(S(=O)(=O)c2ccc(Br)cc2)CC1)c1cccnc1	none
Cc1cc(C)cc(C(=O)OCCCN(C)C2CN(Cc3cn(Cc4ccccc4Cl)nn3)S(=O)(=O)C2)c1 (stereo unspecified)	none (no result: PfM18AAP inh, ALR H2O2 inh, Granule exo inh, JMJD2C inh, beta cell repl)
NS(=O)(=O)c1ccc2nc(NC(=O)c3ccc(Br)o3)sc2c1	SMARCA2 act 8.3 | SMARCA2 act conf inactive | VP16 Luc act inactive
CCOC(=O)[C@@H]1CSCCS(=O)(=O)N1C(=O)[C@H](C)NC(=O)OC(C)(C)C	none (no result: PfM18AAP inh, ALR H2O2 inh, Granule exo inh, JMJD2C inh, beta cell repl)
CC(C)c1ccc(NC(=O)COC(=O)CC2CCCC2)cc1	none (no result: PfM18AAP inh)
O=C(c1ccc(F)cc1)c1cc2ccccc2o1	SMARCA2 act 11 | SMARCA2 act conf inactive | VP16 Luc act 7.4
